“And” between values parts separate entries of the source, which are not always exact repeats. Identical values can stand only once. The panel holds about 83,000 compounds, 20% with a hit somewhere; the sample as a whole holds those more often.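 Assay: single dose, 48 h. Readout: percent growth (0 = no net growth; negative = cell death). Active: <10.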 Unmarked numbers belong to inactive results. The source made the active and inactive calls.

The test system of the first test is NCI-H23 lung. Briefly: NCI-60 one-dose screen, 48 h (100 = growth as untreated, 0 = no growth, -100 = all killed). The settings on record: 10 µM unless noted.
`N#CC1C(=O)SC2c3ccccc3C(=O)c3ccccc3C12` (configuration not stated): the growth was 104%.

Take `Nc1nc(N)c2c(ccc3c2ccn3Cc2cccc([N+](=O)[O-])c2)n1`: the growth is -74.8% (active).

Turning to `Cn1c2c(c3ccccc31)CCN1C[C@@H]3CCCC[C@H]3C[C@@H]21`, the growth is 14.4%. On the same count and under the same terms, with `Oc1c(Br)c(Br)c(O)c(Br)c1Br` the figure was 92.5%; with `O=C(Nc1ccccc1)Oc1c(Cl)c(Cl)c(Cl)c(Cl)c1Cl`, 93.8% and 93.2%; with `Nc1ncnc2c1ncn2C1OC(CO)C(O)C1O` (configuration not stated), 111% and 93.6% and 103%. Consider `Nc1nc(N)c2nc(CNc3ccc(C(=O)NC(CCC(=O)O)C(=O)O)cc3)cnc2n1` (configuration not stated), for which the growth is 24.8% and 22.4%. `O=C(CC1(O)C(=O)Nc2c(Cl)ccc(Cl)c21)c1ccc(Cl)cc1Cl` (configuration not stated): the growth is 101%.

For `O=C(/C=C\c1ccccc1)N1c2ccccc2CC1c1c[nH]c2ccccc12` (configuration not stated), the growth was 59.5%.

With `CC1=CC(O)C2CC1C2(C)C` (configuration not stated), the growth was 112% and 110%. With `CCN1/C(=C\c2cc[n+](CC)c3ccccc23)C=Cc2ccccc21`, the growth was 12.7%. `CC(C)c1ccc2nc3ccc(C(=O)NCCN4CCN(c5ccccc5)CC4)cn3c(=O)c2c1`: the growth is 50.5%. Still for that read-out and setting: with `O=C(O)C1C2CC3C(OC(=O)C31)C2Br` (configuration not stated) the figure was 103% and 95.4%; with `NC(=S)N/N=C/c1ccc(Cl)s1`, 106%; with `CCN(CC)CCOc1ccc(-c2nc3cc(Cl)ccc3s2)cc1`, -53.6% (active).

The test system of another test is NCI-H226 lung. Described as above. Particulars: 10 µM unless noted.
`CCC(CCCN(CC)CCc1ccccc1)OC(=O)c1cc(OC)c(OC)c(OC)c1` (configuration not stated): the growth is 89.7%. As for `CCC(CC)COC(=O)c1ccc(O)c(O)c1`, the growth was 63.9%. For `COC(=O)Nc1nc2ccc(C(=O)c3ccccc3)cc2[nH]1`, the growth is 50.9% and 80.4% and 109%. As for `CC(=O)ON=C1C=CC(=C(C#N)c2ccccc2)C=C1`, the growth is 66.8%. As to `NC(=O)/C=C/C(=O)c1c(Cl)cccc1Cl`, the growth is 37.9%. The same measure, in the same setting: with `CCCCCCCCCCCCCCCC[N+](C)(CCO)Cc1cnc[nH]1` (configuration not stated) the figure was -4.89% (active); with `Oc1c(Br)cc(Cl)cc1C(c1cc(Cl)cc(Br)c1O)C(Cl)(Cl)Cl`, 33.4%. As to `CC1OC2CC(=O)OC2C2=C1C(=O)c1c(O)cccc1C2=O` (configuration not stated), the growth was -80% (active). On the same count and under the same terms, with `CC(C)(C)c1ccc(O)c(C2CCCCC2)c1` the figure was 104%; with `Oc1c(Cl)cc(Cl)c2cccnc12`, 81% and 71.6%. Take `CCN(CC)CC(C)(C)C(=O)/C=C/c1ccc(Cl)c(Cl)c1`: the growth was -15.3% (active). On the same count and under the same terms, with `CN(C)CCOc1ccc2c(c1)C(=O)/C(=C\c1ncc([N+](=O)[O-])n1C)C2` the figure was -38.5% (active); with `C/C=C1\SC(=S)NC1=O`, 103%; with `CCOC(=O)/C(=C\c1ccc(-c2ccccc2)cc1)C(C)=O`, 101%.

Regarding `N#CSCc1ccc(CSC#N)c(Cl)c1`, the growth is 93.1%.

Take `CNC(=O)N/N=C/c1ccc([N+](=O)[O-])o1`: the growth was 104%. On the same count and under the same terms, with `Cc1cc2nc(CS)[nH]c2cc1C` the figure was 93.1%; with `N#CC1C(=O)SC2c3ccccc3C(=O)c3ccccc3C12` (configuration not stated), 94.8%. Same read-out and setting: with `Nc1nc(N)c2c(ccc3c2ccn3Cc2cccc([N+](=O)[O-])c2)n1` the figure was -86.6% (active). Same read-out and setting: with `Cn1c2c(c3ccccc31)CCN1C[C@@H]3CCCC[C@H]3C[C@@H]21` the figure was 32.3%; with `Oc1c(Br)c(Br)c(O)c(Br)c1Br`, 113%; with `O=C(Nc1ccccc1)Oc1c(Cl)c(Cl)c(Cl)c(Cl)c1Cl`, 96.2% and 88.3%. For the molecule `Nc1ncnc2c1ncn2C1OC(CO)C(O)C1O` (configuration not stated), the growth is 105% and 82.7% and 103%. For `Nc1nc(N)c2nc(CNc3ccc(C(=O)NC(CCC(=O)O)C(=O)O)cc3)cnc2n1` (configuration not stated), the growth was 60.5% and 52%.

On to `O=C(CC1(O)C(=O)Nc2c(Cl)ccc(Cl)c21)c1ccc(Cl)cc1Cl` (configuration not stated), for which the growth is 97.6%. For `O=C(/C=C\c1ccccc1)N1c2ccccc2CC1c1c[nH]c2ccccc12` (configuration not stated), the growth was 67.3%.

Consider `CC1=CC(O)C2CC1C2(C)C` (configuration not stated), for which the growth is 98.1% and 97.9%. As for `CCN1/C(=C\c2cc[n+](CC)c3ccccc23)C=Cc2ccccc21`, the growth is 19.6%. Same read-out and setting: with `CC(C)c1ccc2nc3ccc(C(=O)NCCN4CCN(c5ccccc5)CC4)cn3c(=O)c2c1` the figure was 38.4%. For `O=C(O)C1C2CC3C(OC(=O)C31)C2Br` (configuration not stated), the growth was 88.3% and 90.7%.

On to `NC(=S)N/N=C/c1ccc(Cl)s1`, for which the growth is 97.4%. As to `CCN(CC)CCOc1ccc(-c2nc3cc(Cl)ccc3s2)cc1`, the growth is 65.2%.
